Measured values reported in PubChem BioAssay AID1852 (Sanford-Burnham Center for Chemical Genomics, 2009).
The whole screen tested about 2,500 compounds, of which about 1,100 (44%) were called active. The set was probably picked from earlier hits. The list shows a part of the results. A number with no mark means an inactive call.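 The calls were made as follows: active = inhibition above 50% at 4 µM in the single-point screen; inactive = inhibition of 50% or less.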

Assay: blockers of TNF-a NF-kB luciferase induction – cell-based, HEK293T NF-kB-Luc, luminescence, selectivity assay for NOD1/NOD2 signaling inhibitor project, primary screen (AID 1852)
Details: TNF-a induced, 14 h, at 4 µM, stronger effect = higher value

| SMILES | inhibition |
| --- | --- |
| Cc1ccccc1-c1cc(C(=O)Nc2sc(C(=O)OC(C)C)c(C)c2C#N)c2ccccc2n1 | 94.3% (active) |
| Cc1cc(-c2ccc(C)c(S(=O)(=O)N3CCN(c4ccc([N+](=O)[O-])cc4)CC3)c2)on1 | 16.8% |
| C/C(=N\NC(=O)C1COc2ccccc2O1)c1ccccn1 (configuration not stated) | 83.2% (active) |
| Cc1c(C(C)NC(=O)c2cc(COc3cccc4cnccc34)on2)cnn1C (configuration not stated) | 53.8% (active) |
| C[C@@H](C(=O)Nc1ccc2ccccc2c1)[C@@H]1C[C@@]1(C)[C@@H](NC(=O)c1cccnc1)c1ccccc1 | 11% |
| CCC1CCCCN1S(=O)(=O)c1ccc(C(=O)Nc2nnc(-c3ccccc3Cl)o2)cc1 (configuration not stated) | 70.3% (active) |
| C/C(=N\NC(=O)c1cc(C2CC2)nc2ccccc12)c1ccc(O)cc1O | 66.6% (active) |
| O=C(Nc1nnc(-c2cccs2)o1)c1cccc(C(F)(F)F)c1 | 100% (active) |
| COc1ccc(NC(=O)COC(=O)/C=C/C(=O)OCC(=O)Nc2ccc(OC)c(Cl)c2)cc1Cl | 17.7% |
| CCn1c(Oc2ccccc2F)nc2c1c(=O)n(C)c(=O)n2C | 69.1% (active) |
| Cn1nnnc1Sc1ncnc2scc(-c3ccccc3)c12 | 22.8% |
| Cc1ccc(C(C)C)c(OCc2ccc(C(=O)N/N=C/c3ccc(C(=O)O)cc3)cc2)c1 | 64.9% (active) |
| O=C(Nc1ccc(Oc2cccnc2)nc1)c1ccc(C(F)(F)F)cc1 | 42.6% |
| O=C(Nc1ccccc1C(=O)O)c1cc(S(=O)(=O)N2CCCCC2)c(Cl)cc1Cl | 61% (active) |
| CCOc1ccc(-n2c(C)c(C(C)=O)c3cc(OC(C)=O)ccc32)cc1 | 78.7% (active) |
| N=c1c2c(n(Cc3ccc(Cl)cc3)c3c1CCC3)CCC2 | 12.4% |
| O=C(Nc1ccc2oc(-c3cccnc3)nc2c1)c1ccc([N+](=O)[O-])o1 | 43.1% |
| COc1ccc(NC(=O)C2CCN(c3ncnc4c3nc3n4CCCCC3)CC2)cc1Cl | 43.2% |
| Cc1cccc(/C=C(\c2nc3ccccc3[nH]2)S(=O)(=O)c2ccccc2)c1 | 82.2% (active) |
| CCOC(=O)COc1ccc2ccccc2c1/C=C/[N+](=O)[O-] | 27.3% |
| Oc1cc2c(cc1C(c1ccc(Br)cc1)N1CCCC1)OCO2 (configuration not stated) | -3.2% |
| CCOC(=O)c1ccc(NC(=O)c2sc3nc(N4CCOCC4)c4c(c3c2N)CCCC4)cc1 | -98.3% |
| Cn1nccc1C(=O)NC1CCCc2c1cnn2-c1ccc(C(C)(C)C)cc1 (configuration not stated) | 72.8% (active) |

| SMILES | inhibition |
| --- | --- |
| CC(=O)c1ccc(N2CCN(C(=S)Nc3ccc(Oc4ccccc4)cc3)CC2)cc1 | 41.5% |
| COc1ccccc1NC(=O)c1cc2cc(Br)ccc2cc1O | 82.6% (active) |
| CN(Cc1cccnc1)C(=O)c1cc(COc2ccc3ncccc3c2)on1 | 42.9% |
| Cn1nccc1C(=O)N1CCN(c2ccccc2F)CC1 | -23.6% |
| COc1cc(OC)nc(-n2ncc(Br)c(Br)c2=O)n1 | 105% (active) |
| COc1cccc(NS(=O)(=O)c2ccc3c(c2)CCN3C(C)=O)c1 | 41.6% |
| CC(/C=C1\SC(=O)N(CCCC(=O)O)C1=O)=C\c1ccccc1 | 79.5% (active) |
| Cn1c(=O)c(C(=O)CCl)c(N)n(Cc2ccccc2)c1=O | 72.4% (active) |
| O=C(Oc1cc2oc(=O)cc(-c3ccccc3)c2cc1Cl)C1CCCCC1 | 77.6% (active) |
| Cn1c(SCC(=O)N2CCCc3ccccc32)nc2ccccc2c1=O | 43.4% |
| COc1cc(-c2cc(C(=O)Nc3ccc(N4CCOCC4)cc3)c3ccccc3n2)cc(OC)c1OC | 21.8% |
| CC1CCCCN1c1ncnc(N)c1[N+](=O)[O-] (configuration not stated) | 59.2% (active) |
| Cc1ccccc1Nc1nc(N)nc(CCl)n1 | 24.8% |
| CCN(CC)S(=O)(=O)c1cccc(NC(=O)Nc2cccc(C(F)(F)F)c2)c1 | 69% (active) |
| Cc1cc(C(=O)N/N=C/c2cc(Br)ccc2OC(=O)c2ccccc2)n[nH]1 | 91.1% (active) |
| COc1ccc(C)cc1NC(=O)CSc1ccc(-c2sc(C)nc2C)nn1 | 21.8% |
| C=CCN(c1ccccc1OC)S(=O)(=O)c1ccc(Cl)c(C(=O)Nc2ccc(N3CCOCC3)cc2)c1 | 25.4% |
| O=C(CNC(=O)c1cccc(Br)c1)N/N=C/c1cc(Br)cc(Br)c1O | 11.3% |
| C=CCSc1nsc(NC(=O)Nc2cccc(C(C)=O)c2)n1 | 85.2% (active) |
| O=C(CCCN1C(=O)/C(=C/c2ccccc2Cl)SC1=S)NNC(=O)c1ccccc1 | -19.2% |
| CC1CCc2c(sc(NC(=O)CSc3ncn[nH]3)c2C#N)C1 (configuration not stated) | 68.2% (active) |
| CN(Cc1nccs1)C(=O)c1cc(COc2cccc3cnccc23)on1 | 66.3% (active) |
| Fc1ccc(CSc2nnc(-c3ccncc3)o2)cc1 | 70.1% (active) |

| SMILES | inhibition |
| --- | --- |
| Cc1cc(/C=C2\SC(=S)N(C)C2=O)c(C)n1-c1ccc(O)cc1 | 24.7% |
| COc1ccc(NC(=O)/C(Cl)=C(/Cl)S(=O)(=O)Cc2ccccc2)cn1 | 92.3% (active) |
| COc1ccc(CN(CCC(c2ccccc2)c2ccc(OC(C)C)cc2)C(=O)CCl)cc1OC (configuration not stated) | -5.8% |
| Cc1ccccc1N(Cc1cc(=O)[nH]c2ccccc12)C(=O)CCl | 105% (active) |
| CCN(c1ccccc1)S(=O)(=O)c1ccc(NC(=O)c2nc(S(C)(=O)=O)ncc2Cl)cc1 | 30% |
| CSc1nnc(NC(=O)c2nc(S(=O)(=O)Cc3ccc(C)cc3)ncc2Cl)s1 | 98.9% (active) |
| Cc1ccc(C(C)NC(=S)NC2CCCCC2)cc1C (configuration not stated) | 24.8% |
| Cc1ccc(-c2cc(C(=O)N/N=C/c3ccc([N+](=O)[O-])o3)c3ccccc3n2)o1 | 6.6% |
| O=S(=O)(Nc1nc2ccccc2[nH]1)c1ccc(Cl)cc1 | -4.8% |
| COC(=O)CSc1nnc(-c2sc3ccccc3c2Cl)o1 | 48.5% |
| N#Cc1ccc(NC(=O)Nc2ccc(Cl)cc2)cc1 | 22.5% |
| O=C(CCCc1nc(-c2ccc(Cl)cc2)no1)NC1CCCCC1 | 28.3% |
| Cc1ccc(S(=O)(=O)Nc2ccccc2-c2ccccc2NS(=O)(=O)c2ccc(C)cc2)cc1 | -1.3% |
| COc1ccccc1NC(=O)CSc1nc2sc(C)c(C)c2c(=O)n1C | 26.3% |
| O=C(COc1ccc2c(-c3ccccc3)cc(=O)oc2c1)Nc1cccnc1 | 34.1% |
| CC(C)=CCc1c(O)cc2oc3c(CC=C(C)C)c(O)c(O)c(CC=C(C)C)c3c(=O)c2c1O | 15.6% |
| CCN(CC)C(=O)C1CCCN(C(=O)c2cc(COc3ccc4ncccc4c3)on2)C1 (configuration not stated) | 36% |
| COc1cccc(/C=N/NC(=O)c2c(C)nc3ccc(Cl)cn23)c1O | 46.8% |
| C(=N\Nc1nc(-c2ccccn2)nc2ccccc12)/c1ccccc1 | 78.9% (active) |
| CCOC(=O)C(=Cc1ccc(-n2cncn2)cc1)C(=O)OCC | 27% |
| CCCN(CCC)S(=O)(=O)c1ccc(C(=O)Nc2nnc(-c3cc(OC)cc(OC)c3)o2)cc1 | 68.9% (active) |
| Cc1cc(/C=N/n2cnnc2)c(C)n1-c1ccc(OCc2ccc(Cl)cc2Cl)cc1 | 71.9% (active) |
| O=C(Nc1nnc(-c2ccc3c(c2)CCCC3)o1)c1ccc(Cl)cc1Cl | 101% (active) |

| SMILES | inhibition |
| --- | --- |
| Cc1ccc2nc(NC(=O)CSCC(=O)OCC(=O)c3ccc(Br)cc3)sc2c1 | 75.2% (active) |
| Cn1ncc([N+](=O)[O-])c1C(=O)Nc1cccc(Cl)c1 | 92.6% (active) |
| CCN1/C(=C/c2ccc3cc(C)ccc3[n+]2CC)Sc2ccccc21 | 76.1% (active) |
| O=C(CN1CCN(c2cccc(Cl)c2)CC1)Nc1ccc(S(=O)(=O)N2CCOCC2)cc1 | 23.3% |
| Cc1[nH]n(-c2cccc(Cl)c2)c(=O)c1-c1ccc(Cl)cc1 | 51.9% (active) |
| CCN(CC)S(=O)(=O)c1cccc(NC(=O)c2ccc(Br)cc2)c1 | 27.5% |
| O=c1cc(CSc2ccc(Cl)cc2)nc(-c2ccccn2)[nH]1 | 102% (active) |
| Cc1ccc2c(c1)CCCN2S(=O)(=O)c1cccc(C(=O)Nc2ccccc2C(=O)O)c1 | 5.4% |
| COc1cccc(-c2nnc3n2N=C(C(C)(C)C)CS3)c1 | 96.3% (active) |
| CC[n+]1c(C=C2C=C(C)OC(C)=C2)sc2ccccc21 | 57.8% (active) |
| Cc1ccc(Sc2c(C=O)c3ccccc3n2C)cc1 | 86.4% (active) |
| CC[C@H]1CN2CCc3cc(OC)c(OC)cc3[C@@H]2C[C@@H]1C[C@H]1NCCc2cc(OC)c(OC)cc21 | 102% (active) |
| CSc1nc2ccc(NS(=O)(=O)c3ccc4c(c3)OCCO4)cc2s1 | 100% (active) |
| COc1ccc(-n2c(Cc3cccn3C)nnc2SCC(=O)Nc2ccc(F)cc2)cc1 | -4% |
| Cc1ccc(N(Cc2cc(=O)[nH]c3ccccc23)C(=O)CCl)c(C)c1 | 100% (active) |
| C/C(CC(=O)Nc1cccnc1)=N\NC(=O)c1ccc([N+](=O)[O-])c(Cl)c1 | 15.3% |
| Cc1ccccc1C(=O)N1CCN(c2ccc(NC(=O)c3ccc4c(c3)OCCO4)cc2)CC1 | -3.1% |
| COc1ccc(-c2cn[nH]c2-c2ccc(OCc3ccccc3)cc2O)cc1 | 32.2% |
| COc1cc(OC)c(OC)cc1/C=C/C(=O)c1ccc(NS(=O)(=O)c2ccc(C)cc2)cc1 | 70.3% (active) |
| C/C(=N\NC(=O)c1ccccc1Cl)c1ccccn1 | 97.3% (active) |
| COc1ccc(OC)c(Nc2c3ccccc3nc3ccccc23)c1 | 20.8% |
| CN(c1ccccc1)S(=O)(=O)c1ccc(NC(=O)c2nc(S(C)(=O)=O)ncc2Cl)cc1 | 60.4% (active) |
| COc1cc(/C=C/c2ccc3cccc(O)c3n2)cc(Cl)c1OC | -19.5% |
